Source: PubChem (several laboratories)
This is a sample that favours compounds with a hit; in the whole collection about 2.4% have one here.
SENP8 block-1 = blocks human SENP8 cleavage of Nedd8 substrate | Q96LD8 | recombinant SENP8, Nedd8 substrate fluorescence | inhibition, % at 20 µM | 0.64% of 360,000 active; in the data active = inhibition mostly above about 40%, no sharp cut-off; inactive = mostly below about 27%
Target sequence (Q96LD8 whole entry, looked up): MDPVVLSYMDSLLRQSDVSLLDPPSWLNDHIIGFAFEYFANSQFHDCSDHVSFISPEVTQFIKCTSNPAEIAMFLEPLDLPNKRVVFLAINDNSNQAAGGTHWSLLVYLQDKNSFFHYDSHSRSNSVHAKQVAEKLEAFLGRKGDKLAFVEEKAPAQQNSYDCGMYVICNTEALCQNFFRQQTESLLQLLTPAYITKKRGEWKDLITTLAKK
SENP6 inh = blocks the human protease SENP6 | Q9GZR1 | Recombinant SENP6 catalytic domain, aminoluciferin luminescence | inhibition, % at 10 µM | 1.8% of 330,000 active;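 active = inhibition above about 50% at the single tested dose, limit read from the data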
SENP7 inh = blocks the human protease SENP7; recombinant SENP7, Z-RLRGG-aminoluciferin luminescence, 40 min; inhibition, % at 5 µM; 1.5% of 330,000 active;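 active = inhibition above about 50% at the single test dose, limit read from the data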
SENP8 block-2 = inhibitors of human SENP8 protease; Q96LD8; purified SENP8, Z-RLRGG-aminoluciferin cleavage, luminescence; inhibition, % at 10 µM; 1.2% of 330,000 active; AID 2540; in the data active = inhibition above about 50%
Platelet DG rel = platelet dense granule release activity; human platelet-rich plasma, SFLLRN dense granule ATP release, luminescence; 0.22% of 300,000 active; inhibition, %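 (compounds screened at 7.5 µM in platelet-rich plasma)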;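 active = mean replicate score, as percent of positive control, at or above 50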
SENP8 confirm = confirmation of human SENP8 protease inhibitors. shares compounds with SENP7 inh. Recombinant SENP8, Z-RLRGG-aminoluciferin luminescence, 60 min. inhibition, % at 12.5 µM. 40% of 6,200 active;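 active = mean inhibition across replicates above about 50%, limit read from the data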
SENP6 confirm = human SENP6 inhibition, confirmed; shares compounds with SENP7 inh; recombinant SENP6, Z-RLRGG-aminoluciferin luminescence; inhibition, % at 12.5 µM; 58% of 6,200 active
SENP7 confirm = confirmation of human SENP7 protease inhibitors; inhibition, % at 12.5 µM; AID 488917; recombinant SENP7, Z-RLRGG-aminoluciferin luminescence, 40 min; shares compounds with SENP7 inh; 69% of 6,200 active
Casp3 SENP sel = selectivity test for SENP inhibitors: human caspase-3 inhibition; shares compounds with SENP7 inh; purified caspase-3, Z-DEVD-aminoluciferin luminescence, 60 min; inhibition, % at 12.5 µM; 60% of 6,200 active;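 active = mean inhibition above about 50%, limit read from the data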
Target sequence (P42574 28-227 limits assumed): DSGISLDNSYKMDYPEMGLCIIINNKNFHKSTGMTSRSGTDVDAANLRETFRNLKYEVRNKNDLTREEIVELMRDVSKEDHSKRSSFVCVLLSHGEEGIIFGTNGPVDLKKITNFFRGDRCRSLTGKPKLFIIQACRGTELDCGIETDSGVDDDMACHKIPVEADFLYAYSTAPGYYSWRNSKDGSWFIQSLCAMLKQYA
SENP luc ctr = interferes with luciferase luminescence in SENP counter-screen. shares compounds with SENP7 inh. Pre-incubated SENP8/Z-RLRGG-aminoluciferin, luciferase luminescence interference. inhibition, % at 12.5 µM. 39% of 6,200 active. AID 488919;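 active = mean inhibition above about 50% when retested at one dose, limit read from the data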
Large screens that a line does not name were inactive (follow-up assays come after a bar, where shown).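 Rule for the calls, unless noted: active = mean inhibition above about 50% in the one-dose retest (limit read from the data); inactive = the rest.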

O=C(NN/C(=N/S(=O)(=O)c1ccc(Cl)cc1)c1ccccc1)c1cccc(Cl)c1	SENP6 inh 86.3, SENP7 inh 84.7, SENP8 block-2 71.0 | SENP8 confirm 50.7 | SENP6 confirm 64.0 | SENP7 confirm 87.1 | Casp3 SENP sel 63.0 | SENP luc ctr inactive
N/C(=N\N=C\c1ccc(O)cc1)c1nonc1N	SENP6 inh 93.1, SENP7 inh 97.8, SENP8 block-2 95.1, Platelet DG rel 64.5 | SENP8 confirm 97.4 | SENP6 confirm 98.2 | SENP7 confirm 102.4 | Casp3 SENP sel 98.0 | SENP luc ctr 96.3
NC(=O)c1c(NC(=O)c2cc3ccccc3o2)sc2c1CCC2	SENP6 inh 60 | SENP8 confirm inactive | SENP6 confirm inactive | SENP7 confirm 67 | Casp3 SENP sel inactive | SENP luc ctr inactive
CCCCCC(=O)Nc1ccc(C2C(=O)c3ccccc3C2=O)cc1	none
O=C(OC1CCc2ccccc2C1=O)c1ccccc1O (configuration not stated)	SENP6 inh 82.4, SENP7 inh 79.7, SENP8 block-2 70.0 (no result: Platelet DG rel) | SENP8 confirm 81.4 | SENP6 confirm 79.8 | SENP7 confirm 92.2 | Casp3 SENP sel 67.0 | SENP luc ctr inactive
CC(C)C[C@H](N)C(=O)N1CCC(C(=O)N[C@H](C(=O)NCc2ccc(F)cc2)C(C)C)CC1	none
O=C(CN1C(=O)c2ccccc2S1(=O)=O)c1ccc(Cl)cc1Cl	SENP6 inh 67.5, SENP8 block-2 72.3 | SENP8 confirm 73.3 | SENP6 confirm 76.9 | SENP7 confirm 83.5 | Casp3 SENP sel 50.5 | SENP luc ctr inactive
Clc1ccc(OCc2nc(-c3ccccn3)no2)c(Br)c1	SENP6 inh 95, SENP7 inh 90, SENP8 block-2 91 | SENP8 confirm 82 | SENP6 confirm 95 | SENP7 confirm 99 | Casp3 SENP sel 86 | SENP luc ctr 75
CCOc1cc(/C=C2/C(=O)N(c3ccccc3)N=C2C)ccc1OC(=O)c1ccco1	SENP8 block-1 66, SENP7 inh 68 | SENP8 confirm inactive | SENP6 confirm inactive | SENP7 confirm inactive | Casp3 SENP sel inactive | SENP luc ctr inactive
COc1cccc(C=Nc2ccc(N3CCOCC3)cc2)c1O	none
CCOc1ccc(-c2cnc3ccccc3n2)cc1	SENP6 inh 96, SENP7 inh 98, SENP8 block-2 93 | SENP8 confirm inactive | SENP6 confirm 61 | SENP7 confirm 79 | Casp3 SENP sel 88 | SENP luc ctr 58
COc1ccc2c(c1OC)C(=O)OC2C1c2c(cc3c(c2OC)OCO3)CCN1C (configuration not stated)	none
COc1ccc(N2Cc3ccccc3C2=NC(=O)c2cncc(Br)c2)cc1	none
Cc1ccc(S(=O)(=O)N2CCCCC2)cc1NC(=O)c1c(-c2ccccc2)noc1C	none (no result: Platelet DG rel)
CCCCn1cnc2c(oc3ccccc32)c1=O	none
COc1ccc(-c2nc(-c3ccccn3)no2)cc1	SENP6 inh 98, SENP7 inh 100, SENP8 block-2 97, Platelet DG rel 61 | SENP8 confirm inactive | SENP6 confirm 101 | SENP7 confirm 104 | Casp3 SENP sel 100 | SENP luc ctr 98
COc1ccc(Cn2c(C3CC3)nc3ccc(NC(=O)C4CC4)cc3c2=O)cc1	SENP7 inh 67 | SENP8 confirm inactive | SENP6 confirm inactive | SENP7 confirm 92 | Casp3 SENP sel 58 | SENP luc ctr inactive
Cc1ccc(C(=O)Nc2ccc3c(c2)CCC3)cc1	SENP6 inh 87.9, SENP7 inh 90.6, SENP8 block-2 81.3 | SENP8 confirm 88.5 | SENP6 confirm 89.1 | SENP7 confirm 98.4 | Casp3 SENP sel 87.4 | SENP luc ctr 86.4
Cc1ccccc1C(=O)Nc1ccc2c(c1)OCCO2	SENP6 inh 63, SENP7 inh 69, SENP8 block-2 55 | SENP8 confirm 53 | SENP6 confirm 52 | SENP7 confirm 84 | Casp3 SENP sel 85 | SENP luc ctr 67
O=C(Nc1ccc(NC(=O)c2ccco2)nc1)c1ccccn1	SENP6 inh 54, SENP7 inh 51 | SENP8 confirm inactive | SENP6 confirm inactive | SENP7 confirm 74 | Casp3 SENP sel 80 | SENP luc ctr inactive
Cc1cccc(OCC(=O)NC(Cc2c[nH]c3ccccc23)C(=O)O)c1C (configuration not stated)	none
Cc1noc(N)c1C(=O)Nc1ccc(C(C)(C)C)cc1	SENP7 inh 86, SENP8 block-2 69 | SENP8 confirm inactive | SENP6 confirm 80 | SENP7 confirm 96 | Casp3 SENP sel 80 | SENP luc ctr 80
O=C(CCn1nc(-c2ccc(Cl)cc2)ccc1=O)N1CCN(c2ccc(F)cc2)CC1	none
COc1ccccc1NC(=O)Nc1cccc(C(=O)O)c1	SENP6 inh 60.4 | SENP8 confirm 55.7 | SENP6 confirm 51.8 | SENP7 confirm 80.4 | Casp3 SENP sel 77.1 | SENP luc ctr 63.0
O=C(O/N=C1\CCCc2ccccc21)C1CC1	none
O=C(O)c1ccc2c(c1)C1C=CCC1C(c1cc3c(cc1Br)OCO3)N2 (configuration not stated)	none
Cc1nc2ccc(C(=O)NCCCN3CCCC3=O)cn2c1N(C)C(=O)CCc1ccccc1	none (no result: SENP6 inh, SENP7 inh, SENP8 block-2, Platelet DG rel)
Cc1cccc(/C=N/n2c(C)nnc2C)c1	none
O=C(c1ccc2c3n(nc2c1)-c1ccc(Cl)cc1CO3)N1CCCCC1	SENP6 inh 87.1, SENP7 inh 84.1, SENP8 block-2 86.1 | SENP8 confirm 83.7 | SENP6 confirm 94.3 | SENP7 confirm 100.4 | Casp3 SENP sel 93.7 | SENP luc ctr inactive
C#Cc1cccc(NC(=O)c2ccc3c(c2)C(=O)N(Cc2cccnc2)C3=O)c1	SENP6 inh 60, SENP7 inh 75 | SENP8 confirm inactive | SENP6 confirm inactive | SENP7 confirm 88 | Casp3 SENP sel 54 | SENP luc ctr 56
COc1ccccc1/C=C(\NC(=O)c1ccccc1)C(=O)NCc1ccco1	none
Cc1ccc(NC(=S)Nc2cccc3ccccc23)cc1	SENP6 inh 80.7 | SENP8 confirm inactive | SENP6 confirm inactive | SENP7 confirm inactive | Casp3 SENP sel inactive | SENP luc ctr inactive
CCC1(c2ccccc2)NC(=O)N(CC(=O)NCc2ccc(C)cc2)C1=O (configuration not stated)	none (no result: Platelet DG rel)
O=C(COc1ccccc1Br)NCCc1nc2ccccc2[nH]1	none
CCN1C(=O)[C@H]2[C@H]3CN=C(SCc4ccc(OC)cc4)N3[C@@](CC)(C(=O)OC)[C@H]2C1=O	none (no result: SENP6 inh, SENP8 block-2, Platelet DG rel)
CCCCN(C(=O)NC(=O)Nc1ccccc1OC)S(C)(=O)=O	SENP7 inh 56 | SENP8 confirm inactive | SENP6 confirm inactive | SENP7 confirm inactive | Casp3 SENP sel inactive | SENP luc ctr inactive
O=c1[nH]ncc(N/N=C\c2ccc(O)cc2O)c1Cl	SENP6 inh 69, SENP7 inh 65, SENP8 block-2 63 | SENP8 confirm 66 | SENP6 confirm 64 | SENP7 confirm 87 | Casp3 SENP sel 81 | SENP luc ctr 62
CCN(CC(=O)Nc1ccccc1OC)Cc1csc(CC(=O)Nc2ccc(C)cc2)n1	none (no result: Platelet DG rel)
CC1(C)CC(=O)C(N=Nc2cccc([N+](=O)[O-])c2)=C(O)C1	none
